# Results: the antibiotic and cytotoxicity screens of Wong et al. (2023)
# Screen size: about 39,000 compounds; about 3,300 (8.5%) were called active. This is one part of a sample in which actives are shown more often than they occur.
# Test system: HepG2
# Assay: cytotoxicity call (relative viability < 0.9)
# Details: 10 µM
row,SMILES,cytotoxicity call
1,CC(=O)NCCCC[C@@H]1NC(=O)[C@H]2C[C@@H](C(=O)NCCCC[N+](C)(C)C)[C@@H](c3cccc(OCCO)c3)N2C1=O,inactive
2,C[C@@H]1CCCCO[C@@H](CN(C)S(=O)(=O)c2ccc(Cl)cc2)[C@@H](C)CN([C@@H](C)CO)C(=O)c2cc(NC(=O)Nc3cccc4ccccc34)ccc2O1,active
3,O=C(Cc1ccc(-c2ccccc2)cc1)Nc1c(C(=O)Nc2ccc3c(c2)OCCO3)oc2ccccc12,inactive
4,CNC[C@@H]1OCCCC[C@H](C)Oc2ccc(NS(=O)(=O)c3cn(C)cn3)cc2C(=O)N([C@@H](C)CO)C[C@@H]1C,inactive
5,COc1cc(C(=O)NC2CCN(C)CC2)ccc1Nc1ncc2c(n1)N(C1CCC(O)CC1)CCC(=O)N2C (centres undefined),inactive
6,Cc1cc(C(=O)Nc2cccc3c2O[C@H](CN(C)S(=O)(=O)c2ccc(Cl)cc2)[C@@H](C)CN([C@@H](C)CO)C3=O)n(C)n1,inactive
7,CO[C@@H]1CN(C)C(=O)c2cc(NC(=O)c3cc(C)on3)ccc2OC[C@@H](C)N(S(=O)(=O)c2ccccc2)C[C@H]1C,inactive
8,C[C@H](CO)N1C[C@H](C)[C@H](CN(C)C(=O)c2ccccc2)Oc2cc(C#C[C@@H](C)O)ccc2S1(=O)=O,inactive
9,C[C@@H]1CN([C@@H](C)CO)C(=O)Cc2cc(NC(=O)Nc3ccc(C(F)(F)F)cc3)ccc2O[C@H]1CN(C)Cc1ccc(-c2ccccc2)cc1,active
10,C[C@H]1CCCCO[C@H](CN(C)CC2CC2)[C@@H](C)CN([C@@H](C)CO)C(=O)c2cc(NC(=O)CCC(F)(F)F)ccc2O1,inactive
11,Cc1cc2n(n1)CCN(C(=O)[C@H]1CC[C@@H](N)C1)C2,inactive
12,COc1ccc(NC(=O)N(C)C[C@@H]2Oc3ccc(NS(C)(=O)=O)cc3C(=O)N([C@H](C)CO)C[C@@H]2C)cc1,inactive
13,O=C(C[C@H]1CC[C@@H]2[C@H](COC[C@H](O)CN2S(=O)(=O)c2ccc(Oc3ccccc3)cc2)O1)NCCN1CCCCC1,inactive
14,C[C@@H]1CN([C@@H](C)CO)C(=O)c2cc(NC(=O)Nc3ccc(C(F)(F)F)cc3)ccc2O[C@@H]1CN(C)C(=O)Nc1ccc2c(c1)OCO2,active
15,C[C@@H]1CN([C@@H](C)CO)C(=O)Cc2cc(NS(=O)(=O)c3ccccc3)ccc2O[C@@H]1CN(C)Cc1ccc(Oc2ccccc2)cc1,active
16,COc1ccc(S(=O)(=O)N(C)C[C@@H]2OCCCC[C@@H](C)Oc3ccc(NC(=O)C4CCCCC4)cc3C(=O)N([C@@H](C)CO)C[C@@H]2C)cc1,inactive
17,COc1cc(C(C)=O)ccc1O,inactive
18,COc1ccccc1CN1C(=O)c2ccccc2[C@@]2(Cc3ccccc3N(Cc3ccccc3)C2=O)[C@@H]1c1ccc(CO)cc1,inactive
19,Cc1ccc(S(=O)(=O)N2C[C@@H](O)COC[C@H]3O[C@@H](CC(=O)NCc4ccc(Cl)c(Cl)c4)CC[C@@H]32)cc1,inactive
20,O=C(Cc1n[nH]c(=O)[nH]1)NCc1n[nH]c2c1CCCCC2,inactive

row,SMILES,cytotoxicity call
1,C[C@H](CO)N1C[C@H](C)[C@@H](CN(C)C(=O)C2CCCCC2)OCCCC[C@H](C)Oc2ccc(NC(=O)CCC(F)(F)F)cc2C1=O,inactive
2,Cc1noc(C)c1S(=O)(=O)N(C)C[C@@H]1OCCCC[C@@H](C)Oc2ccc(N(C)C)cc2C(=O)N([C@H](C)CO)C[C@H]1C,inactive
3,Cc1ccc(S(=O)(=O)Nc2cccc3c2O[C@H](CN(C)S(C)(=O)=O)[C@@H](C)CN([C@H](C)CO)C3=O)cc1,inactive
4,Cc1noc(C)c1S(=O)(=O)N(C)C[C@H]1Oc2ccc(NS(=O)(=O)c3ccc(F)cc3)cc2CC(=O)N([C@@H](C)CO)C[C@H]1C,inactive
5,Cc1noc(C)c1NC(=O)Nc1ccc2c(c1)C(=O)N([C@@H](C)CO)C[C@@H](C)[C@@H](CN(C)C(=O)Nc1ccc(F)cc1)OCCCC[C@@H](C)O2,inactive
6,COc1ccc(CN(C)C[C@H]2OCCCC[C@@H](C)Oc3ccc(NC(=O)Nc4ccc(C(F)(F)F)cc4)cc3C(=O)N([C@@H](C)CO)C[C@H]2C)cc1,active
7,O=S(=O)(NCC[C@@H]1CC[C@@H](NS(=O)(=O)c2ccccc2Cl)[C@H](CO)O1)c1ccc(Cl)cc1,inactive
8,C=CCn1c(=O)c2cnc(Nc3ccc(N4CCN(C)CC4)cc3)nc2n1-c1cccc(C(C)(C)O)n1,active
9,CCCN(C)C[C@@H]1OCCCC[C@@H](C)Oc2ccc(NC(=O)Nc3c(C)noc3C)cc2C(=O)N([C@H](C)CO)C[C@@H]1C,inactive
10,C=CC1CN2CCC1CC2C(O)c1ccnc2ccc(OC)cc12.Cl (centres undefined),active
11,COc1cc(-c2coc3cc(OCc4ccccc4)c(OC)c(O)c3c2=O)cc(OCc2ccccc2)c1OC,inactive
12,CCS(=O)(=O)Nc1ccc2c(c1)C(=O)N(C)[C@H]1CC[C@H](CC(=O)NCc3ccc(OC)cc3)O[C@@H]1CO2,inactive
13,C[C@H]1CN([C@@H](C)CO)C(=O)Cc2cc(NC(=O)Nc3ccc(F)cc3)ccc2O[C@@H]1CN(C)CC1CCCCC1,active
14,C[C@H](CO)N1C[C@H](C)[C@@H](CN(C)Cc2ccc(-c3ccccc3)cc2)Oc2ccc(NS(=O)(=O)c3ccc(Cl)cc3)cc2C1=O,active
15,O=C(C[C@H]1CC[C@H]2[C@@H](COC[C@@H](O)CN2C(=O)c2ccccc2)O1)N1CCOCC1,inactive
16,Cc1cc(=O)oc2cc(O)c(O)cc12,inactive
17,Cc1ccc(S(=O)(=O)Nc2ccc3c(c2)C(=O)N([C@H](C)CO)C[C@@H](C)[C@@H](CN(C)C(=O)Cc2ccccc2)OCCCC[C@H](C)O3)cc1,inactive
18,C[C@@H]1CN([C@H](C)CO)C(=O)Cc2cc(NC(=O)C3CC3)ccc2O[C@H]1CN(C)Cc1ccc(C(=O)O)cc1,inactive
19,C[C@H](CO)N1C[C@H](C)[C@H](CN(C)C(=O)Nc2cccc3ccccc23)Oc2ccc(NC(=O)Nc3ccc4c(c3)OCO4)cc2C1=O,inactive
